The values below come from PubChem BioAssay AID1063 (University of Pittsburgh Molecular Library Screening Center, 2008).

Among all 200,000 compounds or so, about 18,000 (9%) were called active. Cut-off read from the data, not from the text of the source: active = inhibition above about 50%; inactive = the rest. What follows is part of a selection rich in actives, with near analogues and random picks from the rest. Where a SMILES comes first, the peptide text is derived from it. [ ]: non-standard residue; d: D form. ξ: configuration not given here. ξM = CSCCC(N)C(=O)O

The nature of this experiment: antileishmanial activity against promastigotes – primary screen (AID 1063).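 Note: promastigotes grown with compound for 44 hours at 28 °C.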 The settings on record: Leishmania major promastigotes, resazurin fluorescence viability; at 10 µM; stronger effect = higher value. On the technique in general: Resazurin is reduced to fluorescent resorufin, in cell work by metabolically active cells.
On to `Cc1ccc(NC(=O)c2ccn(C(=O)Nc3ccccc3)n2)c(C)c1`, for which the inhibition was -1.05% (inactive). On to `Cc1ccc2nc(-c3ccc(SCC(=O)Nc4cc(C)on4)nc3)[nH]c2c1`, for which the inhibition was 64.8% (active).

With `CC1(C)CCCC2=C1CC1C(=O)N(c3ccccc3)C(=O)C1C2` (centres undefined), the inhibition was 4.86% (inactive). Regarding `Cc1ccc(S(=O)(=O)N2CCC(N3CCCCCC3)CC2)cc1`, the inhibition was 95.3% (active). Turning to `O=C(Nc1cccnc1)c1cccc(S(=O)(=O)N2CCCC2)c1`, the inhibition was -5.74% (inactive). With `COc1ccc(Cl)cc1C(=O)NNC(=S)NC(=O)/C=C/c1ccco1`, the inhibition was 18.7% (inactive). Turning to `CC(=O)Nc1ccc(NC(=O)C(C)n2c3ccccc3c3nc(=O)cc(C)n32)cc1` (centres undefined), the inhibition is 2.66% (inactive).

With `C=CCn1cc(-c2cccc(C(F)(F)F)c2)cc(C#N)c1=O`, the inhibition is 10.4% (inactive). Consider `O=C(NNC(=S)NCc1ccco1)C(c1ccccc1)c1ccccc1`, for which the inhibition was 45.2% (inactive). As to `Cc1cccc(-n2c(C)cc(/C=N\NC(=O)c3cccs3)c2C)c1`, the inhibition was 17.2% (inactive).

Regarding `COc1ccc(-n2cc(CN(C)Cc3n[nH]c(=O)[nH]3)c(-c3cccc(F)c3)n2)cc1`, the inhibition was 2.9% (inactive). The value for `Cc1ccc(-n2ncc3c(=O)n(-c4ccc(C)c(C)c4)c(-c4ccco4)nc32)cc1` was 51.5% (active).

With `Oc1ccccc1N1CCN(C(=S)NCc2ccccc2)CC1`, the inhibition was -5.57% (inactive). `COC(=O)[C@H](Cc1ccccc1)NC(=O)N1CC(C)OC(C)C1` (some centres undefined): the inhibition was 15.6% (inactive). `O=c1oc(/C=C/c2ccccc2)nc2ccccc12`: the inhibition was 1.06% (inactive).

As to `CCO/C=C1\C(=O)N(c2ccc(OCC)cc2)C(=O)c2ccccc21`, the inhibition is 0.41% (inactive). As for `O=C1c2ccccc2NC(c2ccccn2)N1NS(=O)(=O)c1ccccc1` (centres undefined), the inhibition was 2.46% (inactive).

For the compound `CC(=O)c1ccc(NC(=O)CSC(=S)N2CCCC2)cc1`, the inhibition is -5.47% (inactive). In the case of `Cc1cc(C(=O)Nc2ccccc2N2CCOCC2)c2ccccc2n1`, the inhibition is 1.07% (inactive). For the compound `Cc1cc2c(cc1C)[n+](C)cn2CC(O)COCC1CC=CCC1` (centres undefined), the inhibition is -1.67% (inactive). In the case of `Cc1cc(C(=O)N/N=C/c2ccc(N3CCOCC3)cc2)c(C)o1`, the inhibition is 7.7% (inactive).

As for `CCOc1cc(CNCCN(C)C)c(Cl)cc1OCC(=O)NCCc1ccccc1`, the inhibition is 99% (active). `Cc1c(NC(=O)CSc2nnnn2-c2ccc(C(=O)O)cc2)c(=O)n(-c2ccccc2)n1C`: the inhibition was -3% (inactive). The value for `CC(C)CC(=O)N/C(N)=N/c1nc2ccccc2s1` was 95.3% (active). Take `CC(=O)c1cc(C#N)c(SCC(=O)Nc2nccs2)nc1C`: the inhibition was 1.83% (inactive). With `CCOc1ccc(C(CC(=O)O)n2cnnn2)cc1OC` (centres undefined), the inhibition was -5.12% (inactive). On to `Cc1cccc(NC(=O)/C(=C\c2ccco2)NC(=O)c2ccccc2)c1`, for which the inhibition was 3.51% (inactive).

With `CN(C)c1ccc(C=C2C(=O)OC3(CCCC3)OC2=O)cc1`, the inhibition is -3.55% (inactive).

For `Cc1ccc(S(=O)(=O)NCCSc2ccccc2)cc1[N+](=O)[O-]`, the inhibition is -8.64% (inactive).

Turning to `COc1cccc(/C=C/c2ccc3ccccc3n2)c1OC(C)=O`, the inhibition was 75.8% (active).

In the case of `C/C(N)=C(/C#N)C(=O)COC(=O)c1cc(-c2cccc(Br)c2)nc2ccccc12`, the inhibition is 59.9% (active). In the case of `COc1ccc(CCNC(=O)CSc2nc3[nH]ncc3c(=O)n2-c2cccc(C(F)(F)F)c2)cc1OC`, the inhibition is -7.3% (inactive).

Turning to `CCCc1[nH]nc2c1C(C1CC=CCC1)C(C#N)=C(N)O2` (centres undefined), the inhibition was 66.6% (active). As for `COc1cccc(-n2nc(C(=O)N3CCN(Cc4ccccc4)CC3)c3ccccc3c2=O)c1`, the figure is -6.17% (inactive); as for `C/C(=N\NC(=O)NC1CCCCC1)c1ccc(OC(F)F)cc1OC(F)F`, 46.4% (inactive). As to `COCCOC(=O)C1=C(C)NC(=O)NC1c1ccc(Cl)cc1` (centres undefined), the inhibition was -1.33% (inactive).

As for `Cc1noc(/C=C/c2ccco2)c1S(=O)(=O)N1CCC(C(=O)Nc2ccc(Cl)cn2)CC1`, the inhibition was 74.5% (active).

For `Fc1ccc2[nH]c3c(N4CCN(Cc5ccc6c(c5)OCO6)CC4)ncnc3c2c1`, the inhibition was 77.8% (active). `C=CCn1c(SCn2nnc3ccccc3c2=O)nnc1-c1ccc(Cl)cc1`: the inhibition was 1.86% (inactive). For the compound `CCOc1ccc(C(=O)NC2CCN(CC(=O)NCc3cccs3)CC2)cc1`, the inhibition was -4.61% (inactive). Take `COc1ccc(OCC(=O)NNC(=O)c2cccc(C)c2)cc1`: the inhibition was -6.27% (inactive).

In the case of `CCOC(=O)c1cnc2c(c(C)nn2CC)c1Cl`, the inhibition was 6% (inactive). As for `CCOc1ccc(/C=N/Nc2nncc(-c3ccccc3)n2)cc1OC`, the inhibition was -2.97% (inactive).

`CN1CCN(c2ccc(S(=O)(=O)N3CCCCC3)cc2NC(=O)Cc2ccccc2F)CC1`: the inhibition is 67.6% (active). For the compound `COc1ccc(-n2nc3c(c2NC(=O)c2ccc(N4C(=O)CCC4=O)cc2)CSC3)cc1`, the inhibition was -0.66% (inactive).

In the case of `CCOC(=O)C(CC)/C(C)=N\NC(=O)c1cccc(C)c1` (centres undefined), the inhibition was -5.28% (inactive). Regarding `C/C=C/c1ccc(OCCOc2ccc(C=O)cc2OC)c(OC)c1`, the inhibition was -4.56% (inactive). With `COc1ccccc1CSc1nc2ccccc2[nH]1`, the inhibition was -3.47% (inactive). Consider `CN1CCN(CC(O)COCc2ccc3c(c2)OCO3)CC1` (centres undefined), for which the inhibition was -2.38% (inactive). Regarding `Cn1cc(/C=C/c2nc3ccccc3c(=O)n2-c2cccc([N+](=O)[O-])c2)c2ccccc21`, the inhibition was 63.9% (active). In the case of `CCCCNc1nc2c(c(=O)n(C)c(=O)n2C)n1Cc1cccc(OC)c1`, the inhibition is 4.44% (inactive).

Turning to `CCCCC(=O)NNC(=S)NC(=O)C(c1ccccc1)c1ccccc1`, the inhibition is 22.8% (inactive). Take `COc1ccc(N(Cc2cc3cc(OC)ccc3[nH]c2=O)S(C)(=O)=O)cc1`: the inhibition was 2.96% (inactive). Regarding `Cc1ccc(S(=O)(=O)N(C)CC(=O)OCC(=O)N2CC(=O)Nc3ccccc32)cc1`, the inhibition was 0.63% (inactive). With `COc1cc(S(=O)(=O)N2CCOCC2)ccc1NC(=O)COc1ccc(N(C)S(=O)(=O)c2ccc(C)cc2)cc1`, the inhibition is 94% (active). Consider `COc1ccc(CCNC(=O)COC(=O)C2CCCCC2)cc1`, for which the inhibition was -2.53% (inactive). In the case of `COc1cc(NS(=O)(=O)c2ccc(NC(=O)c3ccc(S(=O)(=O)N4CCCCC4)cc3)cc2)ncn1`, the inhibition was -2.97% (inactive). The value for `CN(C)c1ccc(/C=N/N(Cc2ccccc2)c2ccccc2)cc1` was 3.58% (inactive); that for `COCCNC(=O)c1ccccc1NS(=O)(=O)c1ccc(C)c([N+](=O)[O-])c1` was 54.5% (active); that for `CCC(=O)Nc1ccc(C(=O)N2CCN(C(=O)c3ccco3)CC2)cc1` was 0.95% (inactive). For `S=C(NN=C1CCN(Cc2ccccc2)CC1)NC1CCCCC1`, the inhibition is -4.71% (inactive).

Take `COC(=O)CNC(=O)C(CCSC)NC(C)=O` (centres undefined) (Ac-[ξM]-Gly-OMe): the inhibition was -3.76% (inactive).

Turning to `Cc1cccc2cc(CN(Cc3cccs3)C(=S)NCc3ccco3)c(=O)[nH]c12`, the inhibition was 46% (inactive).

Turning to `Cn1c(=O)n(C)c(=O)n(CC(=O)N2CCCCC2)c1=O`, the inhibition is -4.15% (inactive).

As to `CN1C(=O)/C(=C\c2ccc(-c3ccccc3)o2)SC1=S`, the inhibition was -6.51% (inactive). As for `C=CCN(Cc1nc(-c2cc(OC)c3c(c2)OCO3)oc1C)C1CCS(=O)(=O)C1` (centres undefined), the figure is 64.6% (active); as for `CC(Oc1ccc(Br)cc1Br)C(=O)NC1CCCC1` (centres undefined), -1.48% (inactive); as for `COCCCNC(=O)C1CCC(CNS(=O)(=O)c2ccc(OC)cc2)CC1` (centres undefined), -4.6% (inactive).

Take `O=C(Cn1cc(-c2nnnn2-c2ccc(Cl)cc2)c(=O)c2ccccc21)c1ccccc1`: the inhibition was -4.69% (inactive). For `CC1CCCN(Cc2nc3c(c(=O)n(C)c(=O)n3C)n2CC(=O)c2ccccc2)C1` (centres undefined), the inhibition was 22.4% (inactive). In the case of `CC(=O)Nc1nc2ccccc2n1Cc1ccc(C)cc1`, the inhibition was 88.6% (active).

On to `COc1ccc(NC(=O)N2CCCC(c3nc(-c4ccc(F)cc4)no3)C2)cc1` (centres undefined), for which the inhibition is -5.76% (inactive). For the compound `Cc1ccc(C(=O)N/C(=C/c2ccco2)C(=O)NCCc2c[nH]c3ccccc23)cc1C`, the inhibition was 32.8% (inactive).

`COc1ccc(C2NC(=S)NC3=C2CCc2ccccc23)cc1OC` (centres undefined): the inhibition was 57.7% (active). For `CC(NC(=O)COC(=O)c1ccc(Cl)cc1O)c1ccc(F)cc1` (centres undefined), the inhibition is -6.63% (inactive). The value for `Cc1cccc(C)c1NC(=O)C1(C)c2cccc[n+]2CC(=O)N1Cc1cccs1` (centres undefined) was 13.1% (inactive); that for `O=C(NCc1ccccc1)C1=C[C@@H](c2ccc(C(F)(F)F)cc2)C[C@@H](OCc2ccc(CO)cc2)O1` was 87% (active). For the compound `Cc1cccc(CN2CCN(Cc3cnn(-c4ccccc4F)c3)CC2CCO)n1` (centres undefined), the inhibition was 3.31% (inactive). In the case of `COc1ccccc1NC(=O)CCSc1nnc(-c2ccc(O)cc2)o1`, the inhibition is -3.54% (inactive).

Take `O=C(c1cc2c(s1)CCC2)N1CCN(c2ccccc2)CC1`: the inhibition was 93.8% (active).

Take `COc1ccc(OC)c(C(=O)c2ccc(C(=O)N3CCN(Cc4csc(C)n4)CC3)cc2)c1`: the inhibition was -0.79% (inactive). On to `Cc1cccc(NC(=O)c2nnn(-c3cccc(C(F)(F)F)c3)c2N)c1`, for which the inhibition was 3.89% (inactive). Consider `CC(C)N(Cc1nc(-c2ccc3c(c2)OCO3)no1)CC1CCC(=O)N1` (centres undefined), for which the inhibition is -6.4% (inactive). The value for `CCOC(=O)C1=C(CNC2CCCCC2)NC(=O)NC1c1cc(C)ccc1C` (centres undefined) was 47.4% (inactive); that for `CCCN(CC(=O)Nc1ccccc1C)C(=O)c1cc(=O)[nH]c2ccccc12` was 1.78% (inactive).

Consider `O=[N+]([O-])c1ccc2[nH]c3c(c2c1)CCCC3O` (centres undefined), for which the inhibition is -1.72% (inactive).

Regarding `CN(c1ccccc1)S(=O)(=O)c1cccc(NC(=O)Cc2c(F)cccc2Cl)c1`, the inhibition is 98.4% (active). With `O=C(c1ccc(OC2CCN(Cc3ccccn3)CC2)cc1)N1CCCCCC1`, the inhibition was 39.9% (inactive). On to `Cc1c(C=O)c2ccccc2n1CC(=O)O`, for which the inhibition is -9.42% (inactive). Take `Clc1ccc(-c2cc(C3CCNCC3)[nH]n2)c(Cl)c1`: the inhibition was 94.3% (active).

`Cn1c(=O)[nH]c(=O)c2c1nc(N(CCO)Cc1ccccc1)n2Cc1ccccc1Cl`: the inhibition was 23.7% (inactive). In the case of `CCOc1ccc(N2C(=O)CN(c3cccc4ccccc34)C2=S)cc1`, the inhibition is -2.38% (inactive). For `COc1ccc(C)cc1NC(=O)Nc1ccccc1SC`, the inhibition is 10.1% (inactive).

As to `NS(=O)(=O)c1ccc(NC(=O)/C=C/c2ccccc2Cl)cc1`, the inhibition is 0.13% (inactive).

One may read the inhibition as the drop in the measured response relative to a control, in per cent.
